{"source": "PubChem BioAssay (NCATS)", "note": "Records with an inconclusive call do not appear. Entries that show only a call come without a potency. Activity calls are given as the source filed them. The call rests on the fitted dose curve; in most records, active means well fitted inhibition curve with a large enough effect; inconclusive means small, poorly fitted or top-dose-only effect; inactive means no such curve, though single readings can be large or run the other way."}
{"tested_on": "Zika virus NS2B-NS3 protease (unlinked complex)", "experiment": "Primary screen GU Rhodamine qHTS for Zika virus inhibitors: Unlinked NS2B-NS3 protease assay (AID 1347159); further: nearly all actives have a fitted effect of over 60% in size", "settings": "Recombinant ZIKV NS2B-NS3 protease, Rhodamine110 substrate fluorescence; series mostly up to 107 µM", "outline": "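A qHTS format was used, with compound concentrations ranging up to 114 microM. Each compound was preincubated with 25 nM NS2B-NS3 protease, and the substrate was then added at 1.5 microM. Curves were fitted with a 4-parameter Hill model.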"}
{"smiles": "CCC(C)(C)C1CCc2c(sc(NC(=O)c3ccc(Br)cc3)c2C#N)C1", "note": "(configuration not stated)", "Potency": "inactive"}
{"smiles": "CC(NC(=O)CC(=O)O)C(=O)Nc1ccccc1C(N)=O", "note": "(configuration not stated)", "Potency": "inactive"}
{"smiles": "OCC1OC(Oc2cc(O)cc(/C=C/c3ccc(OC4OC(CO)C(O)C(O)C4O)cc3O)c2)C(O)C(O)C1O", "note": "(configuration not stated)", "Potency": "inactive"}
{"smiles": "CCCCOc1nc(N)c2c(n1)N(Cc1cccc(CN3CCCC3)c1)CC(=O)N2", "Potency": "inactive"}
{"smiles": "C=C(CCO)C(=O)OCC1OCC(OC(=O)C(=C)CCO[C@@H]2O[C@H](COC(=O)C(=C)CCO[C@@H]3O[C@H](CO)[C@@H](O)[C@H](O)[C@H]3O)[C@@H](O)[C@H](O)[C@H]2O)C(O)C1O", "note": "(some centres not stated)", "Potency": "inactive"}
{"smiles": "Cc1cc(Cn2cnc3c2CC(C(=O)O)N(C(=O)C(c2ccccc2)c2ccccc2)C3)ccc1N(C)C", "note": "(configuration not stated)", "Potency": "inactive"}
{"smiles": "CN(C)CC(c1ccc(O)cc1)C1(O)CCCCC1", "note": "(configuration not stated)", "Potency": "inactive"}
{"smiles": "COc1ccc2c(c1)N1C(=O)C[C@@]34C=CC[N@+]5([O-])CC[C@H]2[C@H](CC3)[C@@]145", "Potency": "inactive"}
{"smiles": "Nc1c(-c2ccccc2)nc(Cl)c2c(O)n[nH]c(=O)c12", "Potency": "inactive"}
{"smiles": "C=C1C[C@]23C[C@@]1(O)CC[C@H]2[C@@]12C=C[C@H](O)[C@@](C)(C(=O)O1)[C@H]2[C@@H]3C(=O)O", "Potency": "inactive"}
{"smiles": "C=C1CC2C3(C)C(O)CC(=O)C(C)(C)C3C(O)C(OC(C)=O)C2(C)C2C(=O)OC(C)(C(=O)OC)C(=O)C12C", "note": "(configuration not stated)", "Potency": "inactive"}
{"smiles": "Cc1cn(-c2cc(NC(=O)c3ccc(C)c(Nc4nccc(-c5cnccn5)n4)c3)cc(C(F)(F)F)c2)cn1", "Potency": "inactive"}
{"smiles": "CC(CC12CCCN1C(=O)C1CCCN1C2=O)OC(N)=O", "note": "(configuration not stated)", "Potency": "inactive"}
{"smiles": "COC(=O)C1=CO[C@@H](O[C@@H]2O[C@H](CO[C@@H]3O[C@H](CO)[C@@H](O)[C@H](O)[C@H]3O)[C@@H](O)[C@H](O)[C@H]2O)[C@@H]2C(CO)=CC[C@H]12", "Potency": "inactive"}
{"smiles": "C[C@@H]1O[C@@H](O[C@H]2[C@@H]3C=CO[C@@H](O[C@@H]4O[C@H](CO)[C@@H](O)[C@H](O)[C@H]4O)[C@@H]3[C@@]3(CO)O[C@@H]23)[C@H](O)[C@H](OC(=O)/C=C/c2ccc(O)cc2)[C@H]1OC(=O)/C=C/c1ccc(O)cc1", "Potency": "inactive"}
{"smiles": "O=C(/C=C/c1ccc(O)cc1)OC[C@H]1O[C@H](O[C@@]2(CO)O[C@@H](CO)[C@H](O)[C@H]2O)[C@H](O)[C@@H](O)[C@@H]1O", "Potency": "inactive"}
{"smiles": "O=C(O)c1ccnc(-c2cc(C(=O)NCCc3ccccc3)ccn2)c1", "Potency": "inactive"}
{"smiles": "COc1cn(-c2ccc(-n3cccn3)cc2F)nc(-c2ccnn2-c2ccccc2)c1=O", "Potency": "inactive"}
{"smiles": "CC1=C[C@H](O)[C@H]2C(C)(C)CCC[C@]2(C)[C@@]1(O)CO", "Potency": "inactive"}
{"smiles": "O=C(OC[C@H]1O[C@H](O[C@]2(CO)O[C@H](CO)[C@@H](O)[C@@H]2O)[C@H](O)[C@@H](O)[C@@H]1O)c1ccc(O)cc1", "Potency": "inactive"}
{"smiles": "COc1ccc(/C=C/C(N)=O)cc1OC", "Potency": "inactive"}
{"smiles": "CCCCS(=O)(=O)NC(Cc1ccc(OCCCCC2CCNCC2)cc1)C(=O)O", "note": "(configuration not stated)", "Potency": "inactive"}
{"smiles": "CC1(C)CC[C@]2(C(=O)O[C@@H]3O[C@H](CO)[C@@H](O)[C@H](O)[C@H]3O)CC[C@]3(C)C(=CCC4[C@@]5(C)C[C@@H](O)[C@H](O)[C@@](C)(CO)C5[C@H](O)C[C@]43C)C2C1", "note": "(some centres not stated)", "Potency": "inactive"}
{"smiles": "CC1=C2CC(C)(C)CC2C(O)C2=C(C1)C(=O)OC2O", "note": "(configuration not stated)", "Potency": "inactive"}
{"smiles": "COc1cc2c(cc1O)CC(O)(CO)C(CO)C2c1ccc(OC2OC(CO)C(O)C(O)C2O)c(OC)c1", "note": "(configuration not stated)", "Potency": "inactive"}
{"smiles": "COc1cc(C(C)=O)ccc1O[C@@H]1O[C@H](CO)[C@@H](O)[C@H](O)[C@H]1O", "Potency": "inactive"}
{"smiles": "COc1cc(O)cc(C)c1C(=O)OC1C(CO)OC(n2ccc(=O)[nH]c2=O)C1OC(C)=O", "note": "(configuration not stated)", "Potency": "inactive"}
